Test results reported in the supplement of paper PMC6555819.

System: RARb:RXRa (NR concentration 270 nM, RXRa partner concentration 90 nM)
Assay: PBM binding z-score (relative to random genomic background probes); higher = stronger binding; sequences stand for … in GC…GCGATTGACAGCGTAGAATGAAGG
Method in brief: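 Probes were double-stranded and carried 34-nt variable regions with direct-repeat seeds, single-nucleotide variants, half-site ablations and random human genomic background sequences, printed on custom Agilent 4×180K protein-binding microarrays. Arrays were incubated 1 h with ligand-free nuclear receptor dimers in PBS pH 7.4, 2% milk, 0.02% Triton X-100, 1 mM DTT, 0.2 mg/mL BSA and 0.4 mg/ml salmon testes DNA. Antibodies against each partner (one per run) detected binding, and scanned fluorescence was regression-normalized. Binding z-scores use the random background probes as reference.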

Sequence | PBM binding z-score
CGAACTAGGTCAAGGACAGTGAGTCTCCGCACGC | 3.83
TCATATAGGTAAATGCTAGGTGACAGTCCGATCT | 0.403
ATATGTAGGTTATCGTGTCATTCAGTTTGCGCAT | 1.32
GCTTACGGGTCAAAGGTTATATCATGAATAGAAT | 4.55
TCTTGTAGACCAACAGGAGGTTAAGAAAGATCGA | 0.416
TCTGCTAGGTCAACGCTGGTCAGCTAATCTGCTA | 4.16
ATCTCTAGGTTACAAGTTCAGTGAAAGAGAGGAC | 2.69
CCTGCTGGGTCAATGGTCAGCTAAAGCAGCTCGC | 3.29
TCATATAGGTAAGCAGGTGAAAGTCCGTAAGTTA | 0.318
CCTACTGGGCCAAAAAGGTCTTTGATGCCGATAA | 0.422
CGAACTAGGTCAAGGTCAAAGTCGGTTTGTGCCA | 4.93
GTACCAAAGTGAATAGGTCGTTGATGAGTAGGCG | 0.279
GGAACGAGGGCAAGTTCATAGCAGAGTTTGATGG | 3.37
ACTTACGGGGCAACGAGGTTATAGCACGCGTATA | 1.63
GCTTACGGGGCAAAGGTTATAGCATGAATAGAAT | 2.32
ATCTCTAGGTAAGACTGAGTTCAGTGAAGAACGC | 0.692
ATCGAAAGGTCCTGAGGTGAGTATACAGAAAGGC | 1.12
TCGAGTAGGTTACCAATGGGGCATTGAGCTTTCT | 0.917
CCTACTGGGCCACGAAAGGTCATTGATTCAGTGA | 4
CAAACTAGGTCACGAAAGGACAAAGTCGAATGAC | 4.54

Sequence | PBM binding z-score
AGAATGAGGTAATTAAGATCAGGGAATTGCGGTC | 0.0669
ACTAGCTGGTCAGCTGAGGTCACACACAATTCGG | 3.69
ACTATTAGTGGAGACGAGGGCAACCGATAGGTTG | 0.779
CAGACTAGGTCAAGGTCAAAGTCGGTTTGTGCCA | 5.05
TTTTGTAGATCAATAGAGGTTAAGAAAGTGCGCT | 1.15
CCTAGTTGGTTAGGAGGTCACACACCGGATATGA | 3.42
CTGACTGGGGCAAGGTTACCATAACGCACAGCCA | 1.86
GGAACGAGGGCAAAGTCGATAGCATCTGTCGACG | 1.87
TCATATATGTAATACAGGTGAAAGTCGGCATCTA | 0.42
CAAACTAGGTCAAAGGTGAAAGTCGAGCCAACCA | 4.41
CAAACTAGGTCAAGAGGTCTAAGTCCGCTTCCCG | 4.1
TTACCAAGGTGAAAGGTCGTTGTTGCACGCCTTG | 3.09
CCGAGTTGGTTATGGGGCATTCAGGCAACGGTGA | 0.288
CACCCTAGGTCAGGGCCAGTATAGGAGGAACGTT | 3.38
AGAATGAGGTTATTAAGATCGGGGAATTGCGGTC | 1.37
TGAATGATGTTAAAGATCAGGGAACGTGGCGTCG | -0.0162
CAGCCTAGGTCAGGGCCAGTACAGGAGGAACGTT | 3.42
TGAATGAGTTTATAAGATCAGGGAACGTTGCAAA | -0.00933
ATACCAAGGTAATCGTGAGGTCGTTGATACTAAC | 1.07
